From publication PMC4336329 (PLoS ONE, 2015)
About 14,000 (4.5%) of roughly 310,000 compounds showed an effect of 50% or more. The effect is printed as a negative number. Shown is part of a subset that was picked to be rich in strong results.

Target: human ether-à-go-go-related gene (hERG) potassium channel (human, UniProt Q12809)
Assay: primary screen, population patch clamp on CHO cells stably expressing hERG; higher = less effect of the substance
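Note: peak tail current of the secondary pulse compared with the same well before compound.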

Chain of human ether-à-go-go-related gene (hERG) potassium channel (Q12809 whole entry, looked up): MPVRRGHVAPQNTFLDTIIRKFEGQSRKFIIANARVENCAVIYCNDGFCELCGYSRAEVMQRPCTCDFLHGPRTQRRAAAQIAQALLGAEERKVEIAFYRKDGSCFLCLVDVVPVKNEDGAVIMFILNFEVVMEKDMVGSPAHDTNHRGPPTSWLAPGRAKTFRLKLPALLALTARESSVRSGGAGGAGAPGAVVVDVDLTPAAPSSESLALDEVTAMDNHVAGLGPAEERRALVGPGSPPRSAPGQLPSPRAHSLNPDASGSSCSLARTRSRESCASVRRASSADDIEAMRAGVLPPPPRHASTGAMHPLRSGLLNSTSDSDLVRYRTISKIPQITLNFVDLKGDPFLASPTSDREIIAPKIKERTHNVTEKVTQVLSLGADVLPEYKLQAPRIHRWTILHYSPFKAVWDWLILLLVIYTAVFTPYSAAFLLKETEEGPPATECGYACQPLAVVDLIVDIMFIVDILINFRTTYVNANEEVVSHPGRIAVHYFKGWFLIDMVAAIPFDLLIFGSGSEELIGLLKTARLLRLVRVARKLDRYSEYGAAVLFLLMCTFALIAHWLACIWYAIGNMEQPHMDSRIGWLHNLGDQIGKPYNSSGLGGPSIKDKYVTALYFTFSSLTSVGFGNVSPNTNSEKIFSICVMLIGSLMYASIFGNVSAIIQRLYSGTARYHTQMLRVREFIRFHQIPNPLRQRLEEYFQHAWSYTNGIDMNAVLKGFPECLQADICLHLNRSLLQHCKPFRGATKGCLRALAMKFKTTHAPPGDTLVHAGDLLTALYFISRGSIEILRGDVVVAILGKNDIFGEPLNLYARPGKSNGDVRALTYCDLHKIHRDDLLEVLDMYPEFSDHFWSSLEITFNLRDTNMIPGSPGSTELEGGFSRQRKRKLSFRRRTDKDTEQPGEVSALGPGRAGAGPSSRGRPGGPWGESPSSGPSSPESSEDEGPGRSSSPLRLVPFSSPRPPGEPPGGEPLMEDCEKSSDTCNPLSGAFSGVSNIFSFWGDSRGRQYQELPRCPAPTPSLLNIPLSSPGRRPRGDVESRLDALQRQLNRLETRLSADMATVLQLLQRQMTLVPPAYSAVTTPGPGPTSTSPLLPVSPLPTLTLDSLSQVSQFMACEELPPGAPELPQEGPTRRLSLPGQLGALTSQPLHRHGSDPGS

| SMILES | hERG current change (%, negative = inhibition) at 10uM [%] |
| --- | --- |
| COc1ccc(S(=O)(=O)N2CCC(NC(=O)c3cccnc3)CC2)cc1 | -64.7 |
| CC(C)=CCCC1=CCC(/C(C)=N/NC(N)=O)CC1 (stereo not shown) | -53.7 |
| CCc1ccccc1NC(=O)c1ccccc1N1C(=O)C2C3C=CC(C3)C2C1=O (stereo not shown) | 18.3 |
| C=CCn1c(SCC(=O)Nc2ccccc2)nc2scc(-c3cccs3)c2c1=O | 8.69 |
| Cc1ccc(-n2nc3c(=O)n(C(C)C(=O)NCCCc4ccccc4)nc(C)c3c2C)cc1 (stereo not shown) | -55.2 |
| Cn1cc(-c2nnnn2-c2ccc(Cl)cc2)c(=O)c2ccccc21 | -69.3 |
| CC(=O)C1=C(O)C(=O)N(c2cccc(Br)c2)C1c1ccc(Br)cc1 (stereo not shown) | 15.8 |
| COc1ccccc1S(=O)(=O)Cc1ccc(C(=O)NC2CC2)o1 | 18.5 |
| O=C(NNC(=S)NC(=O)c1ccccc1)c1cccc([N+](=O)[O-])c1 | 22.8 |
| CCn1cc([N+](=O)[O-])c(C(=O)NCc2ccc(Cl)cc2)n1 | -6.18 |
| Oc1ccc(Cc2ncc(C(F)(F)F)cc2Cl)cc1 | -15.4 |
| CC(C)N1CCN(Cc2cccn2-c2ccccn2)CC1CCO (stereo not shown) | -31.2 |
| O=C(NC12CC3CC(CC(C3)C1)C2)C12CC3CC(C1)CC(n1cnc(Cl)n1)(C3)C2 | 2.42 |
| CCN(CC)C(CNC(=O)CSc1nnnn1-c1ccc(C)c(C)c1)c1ccco1 (stereo not shown) | -54.5 |
| C/C(=N\N1CCN(Cc2ccc(C)cc2)CC1)c1ccco1 | -67.6 |
| CC(=O)Oc1ccc(/C=C(\NC(=O)c2ccco2)C(=O)Nc2ccc(C(C)=O)cc2)cc1 | -26.2 |
| CCn1c(C)nnc1SCC(=O)Nc1ccc(C(C)=O)cc1 | 11.5 |
| CN1CCN(c2oc(-c3ccc([N+](=O)[O-])cc3)nc2C#N)CC1 | -66.1 |
| O=C(NCC1OCCCN1S(=O)(=O)c1cc(F)ccc1F)C(=O)NC1CCCCC1 (stereo not shown) | -3.8 |
| CC1CC(=O)N(CC(=O)Nc2cccc(F)c2)c2ccccc2S1(=O)=O (stereo not shown) | -4.3 |
| CC(C)c1ccc(OCCCCCN2CCOCC2)cc1.O=C(O)C(=O)O | -24.9 |
| COc1ccc(C(=O)C2CCCN(Cc3nc4ccccc4nc3C)C2)cc1OC (stereo not shown) | -84.9 |
| O=C(c1ccc2c3c(cccc13)CC2)C1CCCN(Cc2ccccn2)C1 (stereo not shown) | -42.5 |
| O=C(/C=C/c1ccc(Cl)cc1)Nc1ccc(CN2CCOCC2)cc1 | -28 |
| CSc1ccc(CCNC(=O)c2ccc(CS(=O)Cc3ccccc3Cl)o2)cc1 (stereo not shown) | -2.87 |
| CC(C)CN1CCC(=O)N(CCSc2ccc(Br)cc2)CC1 | -61.3 |
| CC1CCOC2(O1)C(=O)Nc1ccccc12 (stereo not shown) | 16.1 |
| O=C(CN1CCN(c2ccccn2)CC1)Nc1ccccc1F | 1.45 |

| SMILES | hERG current change (%, negative = inhibition) at 10uM [%] |
| --- | --- |
| COc1ccc(CNC(=O)[C@H](C)NC(=O)C2CCN(C(=O)[C@@H](N)CCSC)CC2)cc1 | 5.47 |
| Cc1nn2c(-c3cccc(NC(=O)c4ccco4)c3)nnc2c2ccccc12 | -5.38 |
| CN1CCNC(=O)C1CC(=O)N1CC=C(c2ccc(F)cc2)CC1 (stereo not shown) | -3.88 |
| CCOC(=O)CNC(=O)CSc1nc2cccnc2n1CC | -7.04 |
| COC(=O)C1(CC2CC(c3ccccc3)=NO2)CCN(C(=O)OC(C)(C)C)CC1 (stereo not shown) | -11.4 |
| COc1ccc(C(=O)Nc2c3c(nn2-c2ccc([N+](=O)[O-])cc2)CS(=O)(=O)C3)cc1 | -9.85 |
| O=C1CCCS(=O)(=O)c2ccccc21 | 23.8 |
| Cc1cc(=O)oc2c(C)c(OCC(=O)N3CCN(c4ccccc4)CC3)ccc12 | -24.8 |
| O=C(COc1ccc2ccccc2c1Br)Nn1cnnc1 | -1.78 |
| CCOc1ccc(S(=O)(=O)N2CCc3ccccc3C2)cc1 | 9.5 |
| O=C(CSc1nnc(-c2ccncc2)n1Cc1ccco1)Nc1ccccc1Cl | -36.3 |
| CCN1CCN(C(=O)c2cc3cc(Cl)ccc3[nH]2)CC1 | -59.8 |
| Cn1c(SCC(=O)NC2CC2)nnc1-c1ccco1 | 9.16 |
| COc1cccc(OC)c1OCCCN1CCC(Cc2ccccc2)CC1.O=C(O)C(=O)O | -80.6 |
| COC(=O)C1=C(C)N(Cc2ccccc2)C(=NCCCCO)N[C@H]1CCc1ccccc1 | -43.3 |
| CCOC(=O)CN1C(=O)C(Sc2n[nH]c(-c3cccc(C)c3)n2)CCc2ccccc21 (stereo not shown) | 6.35 |
| CN(C)S(=O)(=O)c1cccc(C(=O)NCC2(N3CCOCC3)CCCCC2)c1 | -13.4 |
| COc1cccc(CNn2cnnc2)c1OCc1ccccc1F | 6.85 |
| O=C(Cc1ccccc1)NNc1c2ccccc2nc2ccccc12 | 12.3 |
| CCn1c(=O)c(C(=O)NCCCc2ccccc2)c(O)c2ccccc21 | 8.18 |
| O=C(O)Cc1csc(-c2cccc(F)c2)n1 | 19.1 |
| O=C(N/N=C/c1ccccc1OCc1ccccc1)c1cccs1 | 5.13 |
| O=C(NCCCn1ccnc1)c1cccc(Cl)c1 | 0.459 |
| CN(c1ccccc1C(=O)Nc1cccc([N+](=O)[O-])c1)S(=O)(=O)c1ccccc1 | -63.2 |
| Cc1cc(C)c2oc(C(=O)N3CCN(Cc4ccccc4)CC3)cc(=O)c2c1 | -42.9 |
| COc1cc(SC)ccc1C(=O)N1CCCCCC1 | 17.3 |
| COCCNc1c(-c2cc3ccc(C)c(C)c3[nH]c2=O)nc2ccccn12 | -74.9 |
